Data on 71 molecules can be found in PubChem BioAssay AID1721 (National Center for Advancing Translational Sciences (NCATS), 2009).

In all, about 290,000 compounds went through this assay and about 1,100 (0.38%) were called active. Calls come from the whole dose curve; as a rule, active = well fitted inhibition curve with a large enough effect; inconclusive = small, poorly fitted or top-dose-only effect, or another doubt; inactive = no such curve, though single readings can be large or run the other way. What follows is part of a selection rich in actives, with near analogues and random picks from the rest.
% is set by controls: 0 for no effect and ±100 for the full control effect; potency is the fitted concentration of half-maximal effect.

Pyruvate kinase (Leishmania mexicana), sequence (Q27686 whole entry, looked up): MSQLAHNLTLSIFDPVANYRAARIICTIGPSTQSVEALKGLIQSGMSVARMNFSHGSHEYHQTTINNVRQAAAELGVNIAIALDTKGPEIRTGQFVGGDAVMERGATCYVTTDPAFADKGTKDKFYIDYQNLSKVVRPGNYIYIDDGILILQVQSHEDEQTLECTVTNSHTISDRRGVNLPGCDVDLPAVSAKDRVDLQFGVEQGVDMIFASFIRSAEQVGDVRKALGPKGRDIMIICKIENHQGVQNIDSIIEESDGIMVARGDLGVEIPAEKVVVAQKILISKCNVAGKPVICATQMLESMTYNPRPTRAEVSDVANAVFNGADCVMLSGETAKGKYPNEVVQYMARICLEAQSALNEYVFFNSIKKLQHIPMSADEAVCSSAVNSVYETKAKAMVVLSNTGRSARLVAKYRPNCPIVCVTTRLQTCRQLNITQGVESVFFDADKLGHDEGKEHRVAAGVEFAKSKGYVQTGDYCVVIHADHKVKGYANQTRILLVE

This test has as its target Pyruvate kinase (Leishmania mexicana) (UniProt Q27686). Kind of test: qHTS Assay for Inhibitors of Leishmania Mexicana Pyruvate Kinase (LmPK). The note with it: purified LmPK, Kinase-Glo ATP luminescence, 1 h; series mostly up to 57.5 µM; activity change, negative = inhibition: at the top concentration. From the text: NIH Chemical Genomics Center [NCGC] Malcolm Walkinshaw, Hugh Morgan, Linda Gilmore University of Edinburgh, UK MLPCN Grant: 1 R03 MH085697-01 NCGC Assay Overview: Pyruvate kinase (L. Mexicana) (LmPK) enzyme was supplied as a highly purified (>95% pure) sulphate-free preparation from University of Edinburgh, UK and assayed for its ability to generate ATP from ADP using phosphoenolpyruvate (PEP) as a substrate. ATP generation was detected in a coupled reaction by luciferase-mediated luminescence, an ATP-dependent process. […] The enzyme was assayed at an intermediate level of activity to screen for both inhibitors and activators.
NCGC Assay Protocol Summary: Three uL of enzyme mix (kept on ice) in assay buffer (50 mM Imidazole pH7.2, 50 mM KCl, 7 mM MgCl2, 0.01% Tween 20, 0.05% BSA) containing PEP (0.5 mM final concentration) and LmPK (0.1 nM final concentration) was dispensed into white solid bottom 1,536 well microtiter plates. 23 nL of compound were delivered by a pin tool and 1 uL of ADP mix in assay buffer (r.t; 0.1 mM final ADP concentration) was added. Plates were incubated at room temperature for 1 hour. Two uL of detection mix (Kinase-Glo, Promega; at 4 degree Celsius protected from light) was added and luminescence read by a ViewLux (Perkin Elmer) at 1 second exposure/plate. Data were normalized to the uninhibited and AC100 inhibition (no enzyme). To monitor activation, the first column contained a five-fold concentration of LmPK (0.5 nM).
(In general: Quantitative high-throughput screening tests each substance at several concentrations.)
In the case of `O=C(Nc1ccccc1)c1ccc2c(c1)OCCCO2`, the “activity change, negative = inhibition” value was -16.5% (inactive).

Consider `COc1cccc(C(=O)NNC(=O)c2cccc(F)c2)c1`, for which the “activity change, negative = inhibition” value was 7.37% (inactive). For `CC(C)CC(=O)NC(=S)NNC(=O)c1cccc([N+](=O)[O-])c1`, the “activity change, negative = inhibition” value was 4.18% (inactive).

As to `O=C(Cc1cccs1)Nc1nnc(C2CC2)s1`, the “activity change, negative = inhibition” value is 1.96% (inactive). Regarding `COCCCNC(=S)NC(=O)c1ccc([N+](=O)[O-])cc1`, the “activity change, negative = inhibition” value was 0.0876% (inactive). Take `Oc1ccc2ccccc2c1N=Nc1nccs1`: the “activity change, negative = inhibition” value was -17.8% (inactive). For the molecule `COCCn1cnc2c1c(=O)n(Cc1ccc(Br)cc1)c(=O)n2Cc1ccccc1`, the “activity change, negative = inhibition” value is -0.873% (inactive). On the same count and under the same terms, the figure for `COc1ccc(NS(=O)(=O)c2ccc3oc(SCC(N)=O)nc3c2)cc1` is -3.65% (inactive). For `Nc1ncc(-c2cc3ccccc3oc2=O)s1`, the Potency was 11.2 µM (active).

Take `CN(C)N1C(N)=C(C#N)C(c2ccc(Br)cc2)C2=C1CCCC2=O` (stereo unspecified): the “activity change, negative = inhibition” value is -1.06% (inactive). Same read-out and setting: the figure for `c1ccc(-c2cc(-c3ccccc3)[nH]n2)cc1` is 0.475% (inactive); for `O=C(O)CCCCc1nc2ccccc2s1` it is -1.65% (inactive). Turning to `CCN(CC)S(=O)(=O)c1ccc(-c2cn3ccc(C)cc3n2)cc1`, the “activity change, negative = inhibition” value was 6.04% (inactive). `CC(=O)Nc1ccc(NS(=O)(=O)c2ccc3c(c2)NC(=O)CC(=O)N3)cc1`: the “activity change, negative = inhibition” value was -2.09% (inactive). For the molecule `O=C(O)c1ccc(-n2nc(-c3ccccc3)c3ccccc3c2=O)cc1`, the “activity change, negative = inhibition” value was 4.17% (inactive). Consider `COc1ccc(C(=O)Nc2ccc(F)cc2F)cc1`, for which the Potency is 14.1 µM (active). Turning to `Cc1cc(CN(C)C(=O)c2cc(COc3ccc(C)c(C)c3)on2)n[nH]1`, the “activity change, negative = inhibition” value is -9.74% (inactive). Turning to `COc1cccc(C(=O)c2cc3ccc(O)cc3oc2=O)c1`, the Potency is 14.1 µM (active). `CCCCNC(=O)N(O)C1N(/N=C/c2ccccc2O)C(=S)SC1(C)C` (stereo unspecified): the “activity change, negative = inhibition” value was -7.29% (inactive).

On to `CCOc1cccc(/C=N/N2C(=O)CSC2=S)c1O`, for which the “activity change, negative = inhibition” value is -4.21% (inactive). Take `O=C(/C=C/NCc1ccc(F)cc1)c1ccccc1`: the “activity change, negative = inhibition” value is -3.74% (inactive). Still for that read-out and setting: the figure for `CC(C)[C@H](NC(=O)N1CCn2c1nc1ccccc12)C(=O)NCc1ccc2c(c1)OCO2` is 9.8% (inactive); for `COc1ccc(-c2ccc(OC(=O)NC3CCS(=O)(=O)C3)cc2)cc1` (stereo unspecified) it is 1.14% (inactive). Same read-out and setting: the figure for `OC(c1nc2ccccc2[nH]1)C(O)C(O)C(O)c1nc2ccccc2[nH]1` (stereo unspecified) is -3.27% (inactive). With `Cc1cnc(NC(=O)c2ccccn2)s1`, the Potency is 15.8 µM (active).

With `COc1cccc(C(=O)Nc2ccc(N3CCCC3)cc2)c1`, the Potency was 14.1 µM (active). For the molecule `CCOC(=O)C1CCN(C(=O)C2CCCN(S(=O)(=O)c3ccc(OC)c(Cl)c3)C2)CC1` (stereo unspecified), the “activity change, negative = inhibition” value was -1.27% (inactive).

On to `c1c2c(cc3sc(N4CCCCC4)nc13)OCCO2`, for which the Potency was 6.31 µM (active). Consider `Oc1ccc(N=Nc2nccs2)c(O)c1`, for which the Potency is 25.1 µM (active). For the molecule `CN(Cc1nc2ccccc2s1)C(=O)c1ccc(F)cc1`, the “activity change, negative = inhibition” value was -3.18% (inactive).

Consider `Cc1cccc(/C(N)=N/OC(=O)c2ccccc2Cl)c1`, for which the Potency is 11.2 µM (active). For `CC(=O)NC1=NN(C(C)=O)C(C)(c2ccc(Cl)s2)S1` (stereo unspecified), the “activity change, negative = inhibition” value is -1.14% (inactive). Still for that read-out and setting: the figure for `O=C(NC(=S)NC1CCS(=O)(=O)C1)c1cccc([N+](=O)[O-])c1` (stereo unspecified) is -7.45% (inactive); for `O=C(O)C1CCCN1C1=NS(=O)(=O)c2ccccc21` (stereo unspecified) it is -0.501% (inactive); for `Cc1ccc(S(=O)(=O)N/N=C(\c2ccccc2)C2CC2)cc1` it is -1.1% (inactive). For the molecule `O=C(c1ccc(F)cc1)n1c(=S)nc2ccccn21`, the Potency is 5.01 µM (active). Still for that read-out and setting: under `COc1cc(SC)ccc1C(=O)Nc1nc(C)cs1` stands 10 µM (active). As for `O=C(NCCCNC(=O)c1ccccc1Cl)c1cnccn1`, the “activity change, negative = inhibition” value is 3.78% (inactive). The same measure, in the same setting: the figure for `Cc1cc(C2=NNC(=Nc3ccc(S(=O)(=O)N4CCOCC4)cc3)SC2)c(C)n1CC1CCCO1` (stereo unspecified) is -17.2% (inactive). For `Cn1cccc1-c1nc2ccccc2n1C`, the “activity change, negative = inhibition” value is 0.62% (inactive). Same read-out and setting: the figure for `CC(=O)c1c(-c2ccccc2)c2ccccc2[nH]c1=O` is -2.03% (inactive).

As for `COC(=O)C1=C(C(=O)OC)[C@@H]2N(C)c3ccccc3[C@@]23C[C@@H](C(=O)OC)N(S(=O)(=O)c2ccc(Br)cc2)C3=N1`, the activity change, negative = inhibition was -0.27% [at 11.5 µM] (inactive). The same measure, in the same setting: under `COc1ccccc1CC(=O)Nc1ccc(F)cc1F` stands -4.93% (inactive). As to `Clc1ccc(-c2cc(-c3ccccn3)on2)c(Cl)c1`, the Potency is 15.8 µM (active).

`c1ccc2[nH]c(-c3nc4ccccc4[nH]3)nc2c1`: the Potency is 8.91 µM (active). As for `CCn1cc(C(=O)N[C@@H](C)C(=O)NCCO)c(=O)c2cc3c(cc21)OCO3`, the “activity change, negative = inhibition” value is -2.59% (inactive). On to `CCOC(=O)c1c(S(=O)(=O)Nc2cccc(Cl)c2)c(C)n(C)c1C`, for which the “activity change, negative = inhibition” value is -1.98% (inactive). Same read-out and setting: under `CC(C)OC(=O)c1ccc(COc2ccc3ccc(=O)oc3c2)o1` stands 0.39% (inactive).

Turning to `CCCCCC(=O)NC(=S)NNC(=O)c1ccc([N+](=O)[O-])cc1`, the Potency was 31.6 µM (active). As to `O=C(NCc1ccccc1Cl)C1CCN(c2ncnc3c2nc2n3CCCCC2)CC1`, the “activity change, negative = inhibition” value was 3.48% (inactive). For the molecule `CCOc1ccc(NC(=O)COc2ccc(S(=O)(=O)N3CCCC3)cc2)cc1`, the “activity change, negative = inhibition” value was 1.14% (inactive).

For `CC(C)N(C(=O)c1ccc(-c2ccccc2F)cc1)C(C)C`, the “activity change, negative = inhibition” value is 6.45% (inactive). As for `Cc1cc(S(=O)(=O)N2CCOCC2)ccc1OCC(=O)Nc1cccc(C(F)(F)F)c1`, the “activity change, negative = inhibition” value was 5.38% (inactive). The same measure, in the same setting: the figure for `CC1(C)Cc2c(sc(NC(=O)C(=O)N3CCOCC3)c2C#N)CO1` is -5.69% (inactive); for `CC(=O)C1=C(C)NC(=O)NC1c1ccc2c(c1)OCO2` (stereo unspecified) it is -1.41% (inactive). As to `COC(=O)C(C)n1cnc2c(nnn2-c2ccc(F)cc2)c1=O` (stereo unspecified), the “activity change, negative = inhibition” value was -6.91% (inactive).

In the case of `O=C1CSC(c2ccccc2)N1c1nc(-c2ccc(Cl)cc2Cl)cs1` (stereo unspecified), the “activity change, negative = inhibition” value is 3.75% (inactive).

Regarding `O=C(Nc1ccccc1)c1ccc2c(c1)OCO2`, the Potency was 15.8 µM (active). In the case of `CCOc1ccc(N(CC(=O)Nc2cccc(OC)c2)S(C)(=O)=O)cc1`, the “activity change, negative = inhibition” value is 5.61% (inactive). Take `COc1ccc(-c2cn3ccc(C)cc3n2)cc1`: the Potency is 8.91 µM (active). For `O=C(Nc1cccc(-c2nc3ccccc3[nH]2)c1)c1ccc(C(=O)Nc2cccc(-c3nc4ccccc4[nH]3)c2)cc1`, the “activity change, negative = inhibition” value is -0.55% (inactive). Turning to `COc1cc(C(C)=O)ccc1OC(=O)CN1C(=O)c2ccccc2C1=O`, the “activity change, negative = inhibition” value is 3.8% (inactive).

On to `CC(C(=O)Nc1ccc(O)c(C(=O)O)c1)N1C(=O)/C(=C/c2cccs2)SC1=S` (stereo unspecified), for which the “activity change, negative = inhibition” value was 20.1% (inactive). Still for that read-out and setting: the figure for `O=c1oc2ccccc2cc1-c1csc(Nc2ccc(O)cc2)n1` is -1.09% (inactive); for `CCOc1ccc(N/C=C/C(=O)c2ccccc2)cc1` it is -1.4% (inactive); for `COc1ccc(-c2cn3cccnc3n2)cc1` it is -19.6% (inactive). On the same count and under the same terms, under `COc1cccc(CCNC(=O)c2cccc(NC(=O)C3=C(C)OCCS3)c2)c1` stands 0.922% (inactive); under `Cc1occc1C(=O)Nc1nnc(-c2ccncc2)s1`, -6.6% (inactive). `N/C(=N\OC(=O)Cc1ccc([N+](=O)[O-])cc1)c1ccccn1`: the “activity change, negative = inhibition” value was -2.74% (inactive). The same measure, in the same setting: under `Cc1cnc(NC(=O)c2ccc(Cl)nc2)s1` stands -1.78% (inactive). Take `Cc1onc(C(=O)Nc2ccc3c(c2)OCO3)c1[N+](=O)[O-]`: the “activity change, negative = inhibition” value was -3.39% (inactive).
